# Calls of active or inactive are those of the source. Cut-off read from the data, not from the text of the source: active = inhibition above about 65%; inactive = the rest.
# Test system: Antitargets
# Test: Fam108b inhibitors and proteome off-target selectivity – biochemical, gel-based ABPP, recombinant soluble Fam108b, HTS hits, complex proteome, late-stage follow-up (AID 588651);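 note: Fam108b spiked into mouse brain membrane proteome; tested at 20 µM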
# Conditions: FP-rhodamine labeling in proteome
row,Compound,outcome
1,CCn1nc([N+](=O)[O-])c(C(C#N)c2nc3cc(C(F)(F)F)ccc3s2)c(Cl)c1=O (centres undefined),inactive
2,COc1cc2cc(C(=O)NN=Cc3ccccc3Cl)[nH]c2cc1OC,inactive
3,Oc1oc(-c2ccccc2Br)nc1C=Nc1ccccn1,active
4,O=C1C(SCCO)=C(SCCO)C(=O)c2ccccc21,inactive
5,Cn1c2ccccc2c2cc(C=NNC(=O)c3cc(O)ccc3O)ccc21,inactive
6,Clc1ccccc1C(c1ccccc1)(c1ccccc1)n1ccnc1,inactive
7,COc1ccc(-c2csc3nc(-c4ccccc4F)oc(=O)c23)cc1,inactive
8,O=c1oc(-c2ccccc2F)nc2scc(-c3ccccc3)c12,inactive
9,Nc1c(S(=O)(=O)c2cccc(Cl)c2)c2nc3ccccc3nc2n1N=Cc1ccc(O)c(O)c1,inactive
10,Cc1[nH]c2ccccc2c1C=NNC(=O)c1cccc(S(=O)(=O)Nc2cccc(C(F)(F)F)c2)c1,inactive
11,O=S(=O)(c1cc(O)ccc1O)c1cccc2c(S(=O)(=O)c3cc(O)ccc3O)cccc12,inactive
12,Brc1csc(C=NNc2nc3ccccc3s2)c1,inactive
13,O=C(O)c1ccc(S(=O)(=O)/N=C2\C=C(Nc3ccccc3F)C(=O)c3ccccc32)cc1,inactive
14,Oc1ccccc1C1Nc2cccc3cccc(c23)N1,inactive
15,Oc1nc(Nc2cccc(Cl)c2)sc1/C=C1\C=Nc2ccccc21,active
16,Cc1cc(C(C#N)c2ccc(Cl)cc2)c(Cl)cc1NC(=O)c1cc(I)cc(I)c1O (centres undefined),inactive
17,CCc1ccc(S(=O)(=O)/N=C2\C=C(Nc3cccc(C(=O)O)c3)C(=O)c3ccccc32)cc1,inactive

row,Compound,outcome
1,O=C(Nc1ccc(-c2csc(Nc3ccccc3)n2)cc1)c1cc([N+](=O)[O-])cc(C(F)(F)F)c1,inactive
2,Cc1ccc(-n2c(O)c(/C=N/Nc3ccc(S(=O)(=O)N4CCOCC4)cc3[N+](=O)[O-])c3ccccc3c2=O)c(C)c1,inactive
3,Cc1cc(NN=Cc2c(O)ccc3ccccc23)nc(-c2ccccc2O)n1,inactive
4,COc1ccc(S(=O)(=O)/N=C2\C=C(Nc3ccc(O)cc3)C(=O)c3ccccc32)cc1,inactive
5,CCNc1ccc2noc3c2c1C(=O)c1ccccc1-3,inactive
6,O=C(Nc1ccc(-c2csc(Nc3ccc(Cl)cc3)n2)cc1)c1cccc(C(F)(F)F)c1,active
7,O=[N+]([O-])c1ccc(NN=Cc2ccccc2O)cc1,inactive
8,Cc1ccc(S(=O)(=O)/N=C2\C=C(Nc3cccc(C(=O)O)c3)C(=O)c3ccccc32)cc1,inactive
9,COc1ccc2oc(=O)c(-c3csc(Nc4cccc(O)c4)n3)cc2c1,inactive
10,CCN(c1ccccc1)S(=O)(=O)c1ccc(NC(=O)c2nc(S(C)(=O)=O)ncc2Cl)cc1,inactive
11,O=C1C(Cl)=C(Nc2ccc3cn[nH]c3c2)C(=O)c2ccccc21,inactive
12,O=C1NC(=S)/C(=C\c2ccc(-c3ccccc3Cl)o2)S1,inactive
13,Brc1ccc(-c2csc(Nc3nc(-c4ccc(Br)cc4)cs3)n2)cc1,inactive
14,CC(C)(C)c1nc2scc(-c3cccs3)c2c(=O)o1,inactive
15,COc1ccc(C=NNC(=O)c2ccc(O)cc2)cc1CN1CCCc2ccccc21,inactive
16,CN(C)S(=O)(=O)c1cccc(NC(=O)COC(=O)c2cc(-c3cccc(Br)c3)nc3ccccc23)c1,inactive
17,N=c1oc2cc(O)ccc2cc1C(=O)Nc1ccc(Br)cc1,inactive
